Among the data in PubChem BioAssay (EPA / NIEHS) are outcome and AC50 values, retold here.

Each structure is given as a SMILES string. Values joined by “and” are separate entries in the source; they are usually repeats but may differ in a detail not shown here. Equal values may be shown once. Results filed as inconclusive are left out. The source holds several records for some structures; these can differ, active in one and inactive in another. Active and inactive are the calls of the source. How the source made its calls: active means hit-call score of the fitted dose curve at least 0.9, where 1 is the maximum; inconclusive means response in the unintended direction; inactive means score below 0.9.

chicken Estrogen Receptor (ERa), ESR1 (gene 396099), sequence (P06212 whole entry, looked up, the tested form may be a part): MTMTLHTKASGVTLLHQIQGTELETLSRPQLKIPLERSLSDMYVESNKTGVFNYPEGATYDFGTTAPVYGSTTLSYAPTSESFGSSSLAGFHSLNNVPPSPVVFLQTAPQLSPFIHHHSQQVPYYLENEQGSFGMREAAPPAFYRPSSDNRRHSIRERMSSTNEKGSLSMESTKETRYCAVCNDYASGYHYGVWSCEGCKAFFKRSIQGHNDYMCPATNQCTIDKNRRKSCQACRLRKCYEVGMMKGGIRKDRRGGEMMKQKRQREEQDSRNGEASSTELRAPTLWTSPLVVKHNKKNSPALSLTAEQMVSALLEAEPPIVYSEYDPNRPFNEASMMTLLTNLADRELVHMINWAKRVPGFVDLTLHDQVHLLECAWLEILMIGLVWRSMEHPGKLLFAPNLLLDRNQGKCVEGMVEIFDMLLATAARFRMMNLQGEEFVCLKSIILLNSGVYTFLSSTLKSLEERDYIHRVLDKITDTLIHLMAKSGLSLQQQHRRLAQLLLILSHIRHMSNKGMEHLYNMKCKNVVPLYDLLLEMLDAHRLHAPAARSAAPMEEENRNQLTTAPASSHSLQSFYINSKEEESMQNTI

The subject of the first assay is turtle Androgen Receptor (AR), gene 101947425. Description: ATG_trAR_XSP2: Attagene TRANS-FACTORIAL Multi-Species (XSP2) HepG2 Assay for turtle Androgen Receptor (AR) (AID 2283815).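 On AC50: potency for gain of reporter signal meaning activation above DMSO baseline.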 In short, it runs like this: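 HepG2 cells transiently transfected with GAL4-UAS reporter units for chimeric NR-Gal4 receptors; 24 h dosing in presence of 3 nM 6-alpha-fluorotestosterone and 1.5 nM norgestrel. Reporter mRNA by RT-PCR and capillary electrophoresis, gain of signal versus DMSO.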
Consider `CCC(=O)O[C@H]1CC[C@H]2[C@@H]3CCC4=CC(=O)CC[C@]4(C)[C@H]3CC[C@]12C`, for which the outcome was inactive.

In general, AC50 refers to the concentration at which the activity in the assay is half-maximal. Regarding `C[C@]12CCC(=O)C=C1CC[C@@H]1[C@@H]2CC[C@]2(C)C(=O)CC[C@@H]12`, the AC50 is 2080 nM (active) and the outcome was inactive.

On to `C[C@]12CCC(=O)C=C1CC[C@@H]1[C@@H]2CC[C@@]2(C)[C@H]1CC[C@]2(C)O`, for which the AC50 is 3.41 nM (active).

With `CC(c1ccc(O)cc1)(c1ccc(O)cc1)c1ccc(O)cc1`, the compound was called inactive.

A further assay addresses chicken Estrogen Receptor (ERa), ESR1 (gene 396099) (UniProt P06212). Description: ATG_chERa_XSP2: Attagene TRANS-FACTORIAL Multi-Species (XSP2) HepG2 Assay for chicken Estrogen Receptor (ERa) (AID 2283817).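 Further: actives raise reporter signal above DMSO so AC50 reflects ER activation.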 In short, it runs like this:
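HepG2 cells transiently transfected with multiplexed GAL4-UAS reporter units expressing chimeric chicken ERa-Gal4; 24 h compound exposure. Reporter mRNA measured by RT-PCR with 6-FAM labelling, HpaI digestion and capillary electrophoresis; gain-of-signal fitted versus DMSO.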
`CCOC(=O)C(O)(c1ccc(Cl)cc1)c1ccc(Cl)cc1`: the AC50 is 8.82 µM (active) and the result was inactive.

`CCC(=O)O[C@H]1CC[C@H]2[C@@H]3CCC4=CC(=O)CC[C@]4(C)[C@H]3CC[C@]12C`: the AC50 was 12.6 nM (active) and 25.4 nM (active).

For the compound `C[C@]12CCC(=O)C=C1CC[C@@H]1[C@@H]2CC[C@]2(C)C(=O)CC[C@@H]12`, the AC50 is 9.2 nM (active) and 10.8 nM (active).

Regarding `c1cc2ccc3cccc4ccc(c1)c2c34`, the concentration at half-maximal activity (AC50) is 13.9 µM (active) and 25.4 µM (active).

As to `Oc1ccc(C(c2ccc(O)cc2)(C(F)(F)F)C(F)(F)F)cc1`, the concentration at half-maximal activity (AC50) was 0.233 µM (active) and the compound was called inactive.

With `C[C@]12CCC(=O)C=C1CC[C@@H]1[C@@H]2CC[C@@]2(C)[C@H]1CC[C@]2(C)O`, the AC50 is 0.00203 µM (active).

As for `CC(C)(O)C(=O)Nc1ccc([N+](=O)[O-])c(C(F)(F)F)c1`, the result was inactive.

For the compound `CC(C)(c1ccccc1)c1ccc(O)cc1`, the half-maximal activity concentration (AC50) was 1.15 µM (active).

As for `Clc1ccc(C(c2ccccc2Cl)C(Cl)(Cl)Cl)cc1` (stereo unspecified), the AC50 is 0.656 µM (active).

In the case of `Cc1cc(-c2ccc(N)c(C)c2)ccc1N`, the half-maximal activity concentration (AC50) was 7.48 µM (active) and 27.1 µM (active) and 17.7 µM (active).

Turning to `CC(c1ccc(O)cc1)(c1ccc(O)cc1)c1ccc(O)cc1`, the call was inactive.

For the compound `ClC(Cl)=C(c1ccc(Cl)cc1)c1ccc(Cl)cc1`, the half-maximal activity concentration (AC50) was 3.27 µM (active).

Another assay deals with zebrafish Estrogen Receptor (ER2a), gene 317734. Description: ATG_zfER2a_XSP2: Attagene TRANS-FACTORIAL Multi-Species (XSP2) HepG2 Assay for zebrafish Estrogen Receptor (ER2a) (AID 2283818).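 Further: hits raise reporter mRNA so AC50 reflects activation of zebrafish ER2a.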 Summed up:
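HepG2 cells transiently transfected with GAL4-UAS reporter units and chimeric zebrafish ER2a-Gal4, exposed 24 h; medium contains 3 nM 6-alpha-fluorotestosterone and 1.5 nM norgestrel. Reporter mRNA quantified by RT-PCR, HpaI digestion, capillary electrophoresis; gain versus DMSO.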
For the compound `CCOC(=O)C(O)(c1ccc(Cl)cc1)c1ccc(Cl)cc1`, the compound was classed as inactive.

Take `CCC(=O)O[C@H]1CC[C@H]2[C@@H]3CCC4=CC(=O)CC[C@]4(C)[C@H]3CC[C@]12C`: the AC50 is 27.7 nM (active) and 13.2 nM (active).

`C[C@]12CCC(=O)C=C1CC[C@@H]1[C@@H]2CC[C@]2(C)C(=O)CC[C@@H]12`: the half-maximal activity concentration (AC50) is 28.2 nM (active) and 100 nM (active).

In the case of `c1cc2ccc3cccc4ccc(c1)c2c34`, the call was inactive.

On to `Oc1ccc(C(c2ccc(O)cc2)(C(F)(F)F)C(F)(F)F)cc1`, for which the concentration at half-maximal activity (AC50) is 101 nM (active) and 587 nM (active).

For the compound `C[C@]12CCC(=O)C=C1CC[C@@H]1[C@@H]2CC[C@@]2(C)[C@H]1CC[C@]2(C)O`, the AC50 was 2.5 nM (active).

Consider `CC(C)(O)C(=O)Nc1ccc([N+](=O)[O-])c(C(F)(F)F)c1`, for which the result was inactive.

With `CC(C)(c1ccccc1)c1ccc(O)cc1`, the result was inactive.

On to `Clc1ccc(C(c2ccccc2Cl)C(Cl)(Cl)Cl)cc1` (stereo unspecified), for which the concentration at half-maximal activity (AC50) was 1580 nM (active).

Take `Cc1cc(-c2ccc(N)c(C)c2)ccc1N`: the concentration at half-maximal activity (AC50) was 4.47 µM (active) and 11 µM (active) and 6.8 µM (active).

`CC(c1ccc(O)cc1)(c1ccc(O)cc1)c1ccc(O)cc1`: the call was inactive.

With `ClC(Cl)=C(c1ccc(Cl)cc1)c1ccc(Cl)cc1`, the compound was classed as inactive.
